These results are taken from PubChem BioAssay (NCI).

Among the test systems are HT29 colon; SNB-75 CNS; SNB-19 CNS; U251 CNS; PC-3 prostate; SK-MEL-5 melanoma; UACC-62 melanoma; LOX IMVI melanoma; SK-MEL-28 melanoma; SK-MEL-2 melanoma; EKVX NSCLC; SN12C renal; UO-31 renal; TK-10 renal; ACHN renal; CAKI-1 renal; CCRF-CEM leukemia; MOLT-4 leukemia; A498 renal.
Experiment in all cases: NCI-60 one-dose screen, 48 h (100 = growth as untreated, 0 = no growth, -100 = all killed)
Holding throughout (details): 10 µM unless noted

About 83,000 compounds went through this panel and 20% of them were active in at least one assay; those are over-represented in the sample as a whole.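 Testing used 96-well plates and a 48-hour single-concentration exposure. Example: -40 means 40% of the starting cells died.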 Values without a mark were called inactive. Active and inactive are the calls of the source. Rule for the calls: active = growth percent below 10; inactive = the rest.

As to `C=CC(=O)N[C@@H](Cc1ccc(-c2cc(Cl)cc(Cl)c2)cc1)[C@@H](O)[C@H](O)C(=O)O`, the growth in the assay with HT29 colon is 87.9%; in the assay on SNB-75 CNS, 104%; in the assay on SNB-19 CNS, 98.1%; in the assay on U251 CNS it was 92.1%; with PC-3 prostate it was 89.4%; with SK-MEL-5 melanoma, 99.3%. The growth was 89.3% in the assay with UACC-62 melanoma; 98.4% in the assay on LOX IMVI melanoma; 107% in the assay with SK-MEL-28 melanoma; 97% in the assay with SK-MEL-2 melanoma; 93% in the assay with EKVX NSCLC; 95.7% in the assay on SN12C renal. Moreover, the growth in the assay on UO-31 renal was 84%; in the assay on TK-10 renal it was 99.3%; with ACHN renal, 100%; with CAKI-1 renal, 91.6%; in the assay on CCRF-CEM leukemia, 105%; with MOLT-4 leukemia, 93.3%.

With `Cn1ncc2c(Nc3ccc(Br)cc3)nc(Nc3ccc(Br)cc3)nc21`, the growth in the assay with SNB-75 CNS was 66.9%; in the assay on SNB-19 CNS, 71.4%; in the assay on U251 CNS, 33.4%; in the assay with SK-MEL-5 melanoma it was 47.6%; in the assay with UACC-62 melanoma it was 56.1%; in the assay with LOX IMVI melanoma, -5.28% (active). The growth is 50.1% in the assay with SK-MEL-28 melanoma; 47.6% in the assay on SK-MEL-2 melanoma; 41% in the assay on EKVX NSCLC; 47.1% in the assay with SN12C renal; 68.3% with UO-31 renal; 73.1% with TK-10 renal. For the same compound, the growth with ACHN renal was 40.1%; in the assay on CAKI-1 renal, 37.7%; in the assay on MOLT-4 leukemia, 26.7%.

Take `CCCCOC(=O)c1ccc(NC(=O)C(C)N2CCOCC2)cc1` (stereo unspecified): the growth in the assay with HT29 colon is 79.5%; in the assay with SNB-75 CNS it was 107%; in the assay with SNB-19 CNS, 99.5%; in the assay on U251 CNS, 93.2%; in the assay with PC-3 prostate, 72.7%; in the assay with SK-MEL-5 melanoma, 104%. Further, the growth in the assay with UACC-62 melanoma was 95.1%; with LOX IMVI melanoma, 101%; in the assay with SK-MEL-28 melanoma, 112%; in the assay with SK-MEL-2 melanoma, 90.6%; in the assay on EKVX NSCLC, 109%; in the assay with SN12C renal, 104%. For the same compound, the growth in the assay with UO-31 renal was 88.3%; in the assay with TK-10 renal it was 97.2%; in the assay on A498 renal, 99.5%; with CCRF-CEM leukemia, 72.4%; in the assay on MOLT-4 leukemia it was 94.9%.

For `NC(=O)c1c(NC(=O)c2ccccn2)sc2c1CCC(=O)C2`, the growth with HT29 colon was 68%; in the assay with SNB-75 CNS, -1.34% (active); in the assay on SNB-19 CNS, 42.7%; in the assay on U251 CNS, 13.6%; with PC-3 prostate, 10.7%; with SK-MEL-5 melanoma, -19.5% (active). Besides, the growth in the assay on UACC-62 melanoma was -3.06% (active); in the assay with LOX IMVI melanoma it was 21.6%; in the assay on SK-MEL-28 melanoma it was 39.9%; in the assay with SK-MEL-2 melanoma, 37.8%; in the assay with EKVX NSCLC it was 33.8%; in the assay with SN12C renal, 25.9%. Also, the growth in the assay on UO-31 renal is 4.56% (active); in the assay with TK-10 renal, 38.3%; with ACHN renal it was 5.89% (active); in the assay on CAKI-1 renal, -2.09% (active); in the assay with A498 renal, 86.1%; in the assay on CCRF-CEM leukemia, 12.7%. For the same compound, the growth with MOLT-4 leukemia is 81.6%.

For `COc1ccc(C(=O)/C=C/C23c4ccccc4C(c4ccccc42)C2C(=O)NC(=O)C23)cc1` (stereo unspecified), the growth with HT29 colon is 97.3%; in the assay on SNB-75 CNS, 85%; with SNB-19 CNS, 92.6%; in the assay on U251 CNS it was 93.7%; with PC-3 prostate, 102%; in the assay on SK-MEL-5 melanoma it was 95.9%. For the same compound, the growth is 90.6% in the assay on UACC-62 melanoma; 90.1% with LOX IMVI melanoma; 108% in the assay on SK-MEL-28 melanoma; 103% in the assay on SK-MEL-2 melanoma; 87.5% with EKVX NSCLC; 86.9% with SN12C renal. Further, the growth in the assay with UO-31 renal was 72.6%; in the assay on ACHN renal it was 95.4%; with CAKI-1 renal, 90.7%; in the assay on CCRF-CEM leukemia, 89.8%; with MOLT-4 leukemia, 87.3%.

On to `CCN(CC)CCCNC(=O)c1ccc(N)cc1O`, for which the growth was 103% in the assay with HT29 colon; 113% in the assay on SNB-75 CNS; 106% in the assay with SNB-19 CNS; 99% in the assay with U251 CNS; 94.2% with PC-3 prostate; 95.4% with SK-MEL-5 melanoma. Also, the growth with UACC-62 melanoma is 97.9%; in the assay on LOX IMVI melanoma, 90.6%; in the assay on SK-MEL-28 melanoma, 100%; in the assay with SK-MEL-2 melanoma, 100%; in the assay on EKVX NSCLC, 103%; in the assay with SN12C renal it was 101%. Moreover, the growth is 69.7% in the assay with UO-31 renal; 106% in the assay on TK-10 renal; 98.3% in the assay on ACHN renal; 106% in the assay with CAKI-1 renal; 56.2% in the assay on A498 renal; -32.8% (active) in the assay on CCRF-CEM leukemia. Further, the growth with MOLT-4 leukemia was 91%.

For `Clc1ccc2[nH]c3c(NCCCN4CCOCC4)ncnc3c2c1`, the growth with HT29 colon was 18.6%; with SNB-75 CNS, 85%; in the assay with SNB-19 CNS it was 92.9%; in the assay on U251 CNS, 69.6%; with PC-3 prostate, 75.6%; in the assay with SK-MEL-5 melanoma, 67%. The growth is 80.1% with UACC-62 melanoma; 64.5% in the assay on LOX IMVI melanoma; 91.2% in the assay on SK-MEL-28 melanoma; 94.5% in the assay on SK-MEL-2 melanoma; 82.5% in the assay with SN12C renal; 57.2% with UO-31 renal. For the same compound, the growth in the assay on TK-10 renal is 78.3%; in the assay on ACHN renal, 45.1%; in the assay on CAKI-1 renal, 75.9%; in the assay on A498 renal, 58.4%; in the assay on MOLT-4 leukemia it was 53.5%.

`CCc1cc(Cc2cc(CC)cc(C(C)(C)C)c2O)c(O)c(C(C)(C)C)c1`: the growth in the assay on HT29 colon was 23.3%; in the assay on SNB-75 CNS it was 42.1%; in the assay with SNB-19 CNS it was 20%; in the assay with U251 CNS it was 16.3%; in the assay with PC-3 prostate it was 15.1%; in the assay with SK-MEL-5 melanoma, 6.03% (active). For the same compound, the growth in the assay with UACC-62 melanoma was 25.7%; with LOX IMVI melanoma, 10.5%; in the assay on SK-MEL-28 melanoma it was 46%; in the assay on SK-MEL-2 melanoma, 52.9%; in the assay on EKVX NSCLC, 17.7%; in the assay on SN12C renal, 19.1%. In addition, the growth in the assay on UO-31 renal is 30.4%; in the assay on TK-10 renal it was 37.8%; with ACHN renal, 13.1%; in the assay on CAKI-1 renal, 19.6%; with A498 renal it was 63.7%; in the assay with CCRF-CEM leukemia, 12.9%. In the assay on MOLT-4 leukemia, the growth is 14.4%.
